Compounds without any hit were thinned out: in the full panel of roughly 83,000, 20% have a hit.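 In brief: 96-well plates, 48 h treatment, single concentration, percent growth endpoint.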 Activity calls are given as the source filed them. How the source made its calls: active means growth percent below 10; inactive means the rest.
Each molecule was assayed on HL-60(TB) leukemia (assay: NCI-60 one-dose screen, 48 h (100 = growth as untreated, 0 = no growth, -100 = all killed)). Conditions: 10 µM unless noted.
In the case of `O=C(c1ccc(Br)cc1)C(Br)C(c1ccc(Cl)cc1)C(c1ccccc1)[N+](=O)[O-]` (stereo not given), the growth is reported as 99.3% (inactive). For `COc1ccc2c(c1)C(=O)/C(=C/c1ccc(O)cc1)O2`, the growth was 59.4% (inactive). In the case of `CN(C)c1nc(-c2cccs2)n2nc(-c3ccco3)cc2n1`, the growth is reported as 95.3% (inactive). `CC[C@@H](C(=O)[C@@H](C)[C@@H](O)[C@H](C)[C@@H]1O[C@@H]([C@@H](CC)C(=O)O)CC[C@@H]1C)C1O[C@]2(C=CC(=O)[C@]3(CC[C@@](C)([C@H]4CC[C@](O)(CC)[C@H](C)O4)O3)O2)[C@H](C)C[C@@H]1C` (stereo not given in full) was tested, and the growth was -32.7% (active). In the case of `Oc1ccc(-c2nc(-c3ccc4oc5ccc(-c6[nH]c(-c7ccc(O)cc7)nc6-c6ccccc6)cc5c4c3)c(-c3ccccc3)[nH]2)cc1`, the growth is reported as 39.9% (inactive). For `COc1cc(-c2nc3sccn3c2-c2ccnc(NCCCNS(=O)(=O)c3ccc(F)cc3)n2)ccc1F`, the growth was 64.9% (inactive). `Cc1nc2c(nnn2-c2ccccc2)c2nc(-c3ccc(Cl)cc3)oc(=O)c12` was tested, and the growth was 98.8% (inactive). `CCOC(=O)c1cnc2ccc(OC)cc2c1Nc1cccc(S(=O)(=O)NC)c1` was tested, and the growth was 109% (inactive). `Clc1cccc(Cc2cn3cc(-c4ccccc4)nc3s2)c1` was tested, and the growth was 66.1% (inactive). `COc1cc(N=Nc2ccc(N)cc2)c(OC)cc1N=Nc1ccccc1.[Cl][Zn][Cl]` was tested, and the growth was 73.5% (inactive). For `O=C(O)c1cn(C2CC2)c2cc(N3CCN(Cc4cc(Cl)ccc4O)CC3)c(F)cc2c1=O`, the growth was 46.4% (inactive). In the case of `O=C(Nc1ccc([N+](=O)[O-])cc1)C(=O)Nc1ccc([N+](=O)[O-])cc1`, the growth is reported as 118% (inactive). For `c1cc(OCCN2CCCCC2)ccc1CNc1ccc2nc(CCC3CCCCC3)[nH]c2c1`, the growth was -31.6% (active). In the case of `C[N+]1(CC2CO2)CCCCCC1` (stereo not given), the growth is reported as 109% (inactive). With `O=C(Nn1c2c(sc1=NC1CC1)C(=O)c1ccccc1C2=O)c1cc2ccc1CCc1ccc(cc1)CC2` the growth was 2.39% (active). In the case of `COc1cc(C)cc2oc3oc(=N)c(C(=O)c4ccccc4)cc3c(=O)c12`, the growth is reported as 112% (inactive). For `CN1C(=O)[C@H]2c3c1cccc3[C@@]13NC(=O)O[C@H]1[C@H](CCC3(C)C)C2(C)C`, the growth was 97.9% (inactive). For `CCOc1c(B(O)O)cccc1-c1nc2ccc3[nH]ncc3c2c2c1CCCC2`, the growth was 23.6% (inactive). With `COc1cc2c(cc1OC)-c1ccc3cc4c(cc3c1N(CCCN1CCCCC1)C2)OCO4` the growth was 37.1% (inactive). For `C#Cc1cccc(Oc2ccc(NC(=O)CCl)cc2)c1`, the growth was 0.122% [8.25 µM] (active). With `C=CCC(=O)N[C@H](/C=C/C(=O)O)Cc1ccc(-c2cc(Cl)cc(Cl)c2)cc1` the growth was 101% (inactive). In the case of `C=CCc1cc(Cl)cc2c(OC(C)=O)c(C(C)=O)c(-c3ccccc3)nc12`, the growth is reported as 107% (inactive). In the case of `CCCCc1nc(Cl)c(C2CC(c3ccc(S(N)(=O)=O)cc3)=NN2c2cc(Cl)cc(Cl)c2)[nH]1` (stereo not given), the growth is reported as 9.72% (active). With `CCN(CC)CCN1C(=O)c2c(c(C)c3c(oc4ccc(OC)cc43)c2C)C1=O` the growth was 93.3% (inactive). In the case of `CCCN1[C@@H]2CC[C@H]1/C(=C\c1ccc(OC)c(OC)c1)C(=O)/C2=C/c1ccc(OC)c(OC)c1`, the growth is reported as 20.5% (inactive). In the case of `O=C(CCN1CCCC1)Nc1ccc2c(Nc3ccc(F)cc3)c3ccccc3nc2c1`, the growth is reported as -54.9% (active). In the case of `COc1cc(OC)cc(N2CCN(C(=O)Nc3nc4cc(F)ccc4nc3OC)CC2)c1`, the growth is reported as -17% (active). For `COC1C(O)CC(OC2CC(OC3CC(O[C@@H]4C(=O)c5c(cc6cc(OC7CC(OC8CC(O)C(O)C(C)O8)C(O)C(C)O7)c(C)c(O)c6c5O)CC4[C@H](OC)C(=O)C(C)=O)OC(C)C3O)OC(C)C2O)OC1C` (stereo not given in full), the growth was -18.6% (active). For `Cc1nn(-c2ccccc2)c(-n2ccnc2)c1/C=N/Nc1nc(-c2ccc(Cl)c(Cl)c2)cs1`, the growth was 76.6% (inactive). `CCC(C)C1NC(=O)C(CCCCN)NC(=O)C(CCCCN)NC(=O)C(CC(C)C)NC(=O)C(CCCCN)NC(=O)C(C(C)CC)NC(=O)C(C(C)C)NC(=O)C(C(C)CC)NC(=O)C(CCCCN)NC(=O)C(CCCCN)NC(=O)C(C)NC(=O)C(CCCCN)NC(=O)C(CC(C)C)NC1=O` (stereo not given) was tested, and the growth was -35.2% (active). With `C[n+]1ccc(C#N)c2ccccc21` the growth was 70.3% (inactive). For `Cc1ccc2[nH]cc(-c3nc(-c4cn(C)c5ncccc45)cs3)c2c1`, the growth was 63.7% (inactive). `Cc1[nH]c2ccccc2c1C1=CC(=O)C=CC1=O` was tested, and the growth was 12.4% (inactive). For `CN1CCc2c(c3ccccc3c3ccccc23)C1`, the growth was 35.1% (inactive). `O=C(/C=C\c1cc(Br)ccc1O)/C=C/c1cc(Br)ccc1O` was tested, and the growth was -3.03% (active). For `COc1ccc(/C(C)=C(\c2ccc(Cl)cc2)c2ccc(OCCN3CCCC3)cc2)cc1`, the growth was 37.9% (inactive). With `N#Cc1cc2[nH]c3ccc(OC(F)(F)F)cc3c2oc1=O` the growth was 99.8% (inactive). In the case of `NC(=O)c1ccc(NC(=O)c2oc3ccccc3c2-c2cnn(-c3ccccc3)c2)cc1`, the growth is reported as 98.4% [50 µM] (inactive). In the case of `CN(C)c1ccc(CNCCO)cc1`, the growth is reported as 96.1% (inactive). In the case of `Cc1c(O)c(=O)ccn1C1CCC(CC2CCC(n3ccc(=O)c(O)c3C)CC2)CC1` (stereo not given), the growth is reported as -0.371% (active).

From PubChem BioAssay (NCI)
